Reference: PMC4336329 (PLoS ONE, 2015)
The whole screen tested about 310,000 compounds, of which about 2,200 (0.71%) showed an effect of 50% or more. The effect is printed as a negative number. This excerpt belongs to a sample that is enriched for strong results.

What follows are molecules tested against human ether-à-go-go-related gene (hERG) potassium channel (human, UniProt Q12809) (assay: primary screen, population patch clamp on CHO cells stably expressing hERG; higher = less effect of the substance).
Method: Briefly, Chinese hamster ovary (CHO) cells stably expressing the hERG channel were dislodged from tissue culture flasks and dispensed into PPC plates. […] During the recording, background leak currents were estimated by a 100 ms step to -80 mV from an initial holding potential of -70 mV and subtracted from the subsequent current measurement. The campaign was conducted in two phases using slight differences in recording protocol. In the first phase, the initial voltage pulse used a 100 ms step to -30 mV from a holding potential of -70 mV, a 2 s conditioning step to +25 mV, and a 2 s test step to -30 mV. During the second phase of the screen, the potential during the conditioning step was raised to +45 mV. In both phases of the campaign, a secondary voltage pulse was applied using the same parameters as the second phase initial pulse. The initial and secondary pulses were applied in the absence of compound, and upon application of 1 μM and 10 μM test concentrations. Small molecule effects on hERG current density were quantified by […].

Sequence of human ether-à-go-go-related gene (hERG) potassium channel (Q12809 whole entry, looked up): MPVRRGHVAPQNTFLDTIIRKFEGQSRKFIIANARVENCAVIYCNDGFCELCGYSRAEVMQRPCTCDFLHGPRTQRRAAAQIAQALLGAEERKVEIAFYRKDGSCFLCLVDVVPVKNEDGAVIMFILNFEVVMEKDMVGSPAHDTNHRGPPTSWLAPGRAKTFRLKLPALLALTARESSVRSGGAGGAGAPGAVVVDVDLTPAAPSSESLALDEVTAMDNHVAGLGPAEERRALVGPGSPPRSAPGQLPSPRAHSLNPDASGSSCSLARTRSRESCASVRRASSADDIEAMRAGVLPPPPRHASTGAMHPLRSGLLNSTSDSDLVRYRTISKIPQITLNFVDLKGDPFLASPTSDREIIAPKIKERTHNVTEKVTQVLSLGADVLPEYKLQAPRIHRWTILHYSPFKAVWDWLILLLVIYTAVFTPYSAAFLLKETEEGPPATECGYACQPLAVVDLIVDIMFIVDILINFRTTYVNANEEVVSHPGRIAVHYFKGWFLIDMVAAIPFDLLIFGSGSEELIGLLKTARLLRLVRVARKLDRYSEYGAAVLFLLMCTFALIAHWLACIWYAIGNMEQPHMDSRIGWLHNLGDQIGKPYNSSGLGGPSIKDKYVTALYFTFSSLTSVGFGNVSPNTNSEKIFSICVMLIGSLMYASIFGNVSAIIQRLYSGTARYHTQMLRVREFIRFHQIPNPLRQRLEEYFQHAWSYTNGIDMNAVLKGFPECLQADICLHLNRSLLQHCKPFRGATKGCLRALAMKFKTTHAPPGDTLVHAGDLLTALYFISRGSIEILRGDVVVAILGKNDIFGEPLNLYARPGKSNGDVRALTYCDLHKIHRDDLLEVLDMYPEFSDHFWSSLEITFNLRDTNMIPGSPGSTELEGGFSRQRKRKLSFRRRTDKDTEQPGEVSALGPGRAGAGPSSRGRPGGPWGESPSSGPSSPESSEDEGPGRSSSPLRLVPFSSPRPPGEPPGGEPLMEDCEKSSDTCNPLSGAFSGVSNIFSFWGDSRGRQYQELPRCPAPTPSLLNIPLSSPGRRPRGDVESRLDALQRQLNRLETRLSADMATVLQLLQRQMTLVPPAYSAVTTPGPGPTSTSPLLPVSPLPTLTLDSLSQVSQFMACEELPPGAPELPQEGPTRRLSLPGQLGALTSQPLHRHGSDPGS

Row | Structure (SMILES) | hERG current change (%, negative = inhibition) at 1uM [%]
1 | NC(=O)[C@H]1CC2(CC(c3cccc(NC(=O)CC(c4ccccc4)c4ccccc4)c3)=NO2)CN1C(=O)CC(c1ccccc1)c1ccccc1 (some centres unmarked) | 14.8
2 | CS(=O)(=O)N1CCN(c2ccnc3cc(Cl)ccc23)CC1 | -81.3
3 | Cc1ccc(NC(=O)C(=O)NCCN2CCN(Cc3ccc([N+](=O)[O-])cc3)CC2)cc1 | -53.3
4 | OCCC1CN(Cc2ccc(F)cc2)CCN1CCCc1ccccc1 (centres unmarked) | -55
5 | Cc1c(C(C)(C)C)s/c(=N/S(=O)(=O)c2ccccc2)n1C | 12.6
6 | O=C(CSc1nnc(-c2cccnc2)n1Cc1ccco1)NCc1ccc2c(c1)OCO2 | -20.4
7 | COC(=O)C(C)NS(=O)(=O)c1ccc(NC(C)=O)cc1 (centres unmarked) | 1.66
8 | O=C(NCCN1CCCCCC1)c1ccc(CS(=O)(=O)c2ccc(Br)cc2)o1 | -37.9
9 | CCN(CC)CCOC(=O)C(Cc1ccco1)Cc1cccc2ccccc12.O=C(O)C(=O)O (centres unmarked) | -62.8
10 | COC(=O)c1ccc(SCc2cnc(Cl)s2)cc1 | 7.26
11 | CCOC(=O)CS(=O)(=O)c1ccc(O)cc1 | 26.2
12 | COc1ccc(NC(=O)NC2(C(=O)N3CCCC(C)C3)CCCCC2)cc1 (centres unmarked) | 14.1
13 | COc1cccc(CNC(=O)CCC2CCCN(Cc3ccc(OC(F)F)cc3)C2)c1 (centres unmarked) | -80.1
14 | Cl.OCCN1C2=NCCCN2c2ccccc21 | 10.3
15 | CCC(C)N(CCNC(=O)CC1Oc2ccc(C)cc2NC1=O)C1CCCCC1 (centres unmarked) | -58.1
16 | CC(C)Cc1ccc(CN2CCCC(NC(=O)c3ccnn3C)C2)cc1 (centres unmarked) | -50.4
17 | O=C(c1ccco1)N1CCN(C(=O)C2CC(=O)N(c3ccc(Cl)cc3)C2)CC1 (centres unmarked) | -80.2
18 | CCCOC1OC(=O)c2c1ccc(OC)c2OC (centres unmarked) | 11.9
19 | O=S(=O)(c1ccc(=S)[nH]c1)N1CCCCC1 | 16.8
20 | O=C(NCCCCC(NC(=O)c1ccc([N+](=O)[O-])cc1)C(=O)O)c1ccc([N+](=O)[O-])cc1 (centres unmarked) | -6.29
21 | CCN(CC)CCN1C(=O)c2ccccc2NC1c1ccc(C)cc1 (centres unmarked) | -48.3
22 | Cc1cccn2c(=O)c3cc(S(=O)(=O)c4ccc(Br)cc4)c(=N)n(C4CCCC4)c3nc12 | 14.5

Row | Structure (SMILES) | hERG current change (%, negative = inhibition) at 1uM [%]
23 | CC1CCN(CC(C)OC(=O)c2ccc3c(c2)OCCO3)CC1.Cl (centres unmarked) | 3.75
24 | CC(CN1CCC(n2nccc2NC(=O)c2ccccc2Cl)CC1)c1ccccc1 (centres unmarked) | -43.6
25 | CCOC(=O)C1(Cc2cccc(OC)c2)CCN(Cc2cc(OC)ccc2OC)CC1 | -7.48
26 | Cc1ccc(C(=O)C2CCN(CC(=O)NCc3ccc(F)cc3)CC2)cc1 | -17.5
27 | O=C(CCN1CCN(c2ccc(F)cc2)CC1)Nc1ccccc1F | -9.21
28 | Cc1sc2ncn(CC(=O)N3CCC(C(N)=O)CC3)c(=O)c2c1S(=O)(=O)N1CCOCC1 | 10.1
29 | CCN1CCN(CCc2nc3cc([N+](=O)[O-])ccc3n2C)CC1 | -1.88
30 | O=C(COC(=O)C1CCN(C(=O)c2ccc(Cl)cc2)CC1)Nc1ccccc1F | -11.5
31 | COc1ccccc1N1CCN(CCCCCCOc2ccc(F)cc2)CC1 | -7.53
32 | CCN(CC)S(=O)(=O)c1ccc(Cl)c(C(=O)Nc2nncs2)c1 | 15.1
33 | O=C(c1ccccc1Br)N1CCCC(c2nc(-c3cccs3)no2)C1 (centres unmarked) | 13.2
34 | CCOC(=O)c1cccc(N2C(=O)C3C(C2=O)C2C=CC3C23CC3)c1 (centres unmarked) | 8.16
35 | NC(=O)CSc1nnc(Cc2csc(Nc3ccc(F)cc3)n2)n1Cc1ccccc1 | 11.5
36 | CCOC(=O)c1sc2nc(C)nc(NCc3cccnc3)c2c1C | 10.8
37 | CCC1CCCCN1Cc1nc(Cc2ccccc2Cl)no1 (centres unmarked) | 4.88
38 | O=C(CN1CCN(C/C=C/c2ccccc2)CC1)NCc1ccccc1 | -53.6
39 | CCOC(=O)C(C)Sc1nc2c(c(=O)[nH]c(=O)n2C)n1CCc1ccccc1 (centres unmarked) | -5.6
40 | COc1ccccc1N1CCN(CC(=O)c2ccc(F)cc2)CC1.Cl | 16.7
41 | CCC(=O)NC(=S)Nc1ccc(NC(=O)COc2ccccc2)cc1 | 19.7
42 | COc1cccc(CC2(CO)CCCN(Cc3ccc(CO)o3)C2)c1 (centres unmarked) | -1.35
43 | Cn1nnnc1Sc1ncnc2scc(-c3cccc(S(C)(=O)=O)c3)c12 | 12.6
44 | Cc1csc2nc3cc(C(N)=O)ccc3c(=O)n12 | 10.2

Row | Structure (SMILES) | hERG current change (%, negative = inhibition) at 1uM [%]
45 | Cc1ccc(C(=O)N/C(=C\c2ccco2)C(=O)NCCN2CCOCC2)cc1 | 5.85
46 | CC(OC(=O)c1ccccc1NCCO)C(=O)Nc1ccc(S(=O)(=O)N2CCOCC2)cc1 (centres unmarked) | 11.6
47 | O=C(CSc1nnc(-c2ccco2)n1Cc1ccccc1)NC(=O)NCc1ccco1 | -15.6
48 | CS(=O)(=O)c1ccc(-n2nnc3ccccc32)c([N+](=O)[O-])c1 | 10.8
49 | COc1cccc(C(=O)Nc2cccc(-c3nnc(-c4ccco4)o3)c2)c1 | -1.01
50 | CC(=O)c1ccc(-n2c(-c3cc(-c4ccsc4)n[nH]3)n[nH]c2=S)cc1 | 7.9
51 | CCOC(=O)CSc1ncnc2c(C(=O)OCC)c3n(c12)CCC3 | -10.4
52 | CCC(C)(C)c1ccc(OCCCC[n+]2ccccc2)c(C(C)(C)CC)c1.[Br-] | -28.5
53 | COc1ccc(N2CCc3c(C)nc4c(OC)cccc4c32)cc1 | -28.3
54 | Fc1ccc(-c2[nH]ncc2CN2CCN(c3ccc(F)cc3)CC2)cc1 | -0.0709
55 | COc1cc(O)c(C(CCN2CCCC2)c2ccc3c(c2)OCO3)c(OC)c1 (centres unmarked) | -41.5
56 | CC(C(=O)Nc1cccc(S(=O)(=O)N2CCOCC2)c1)N1CCN(C/C=C/c2ccccc2)CC1 (centres unmarked) | -32.5
57 | Cn1cnc([N+](=O)[O-])c1Cl | 11
58 | NS(=O)(=O)c1ccc(CCNC(=O)CNC(=O)c2ccccc2F)cc1 | 11.3
59 | Br.N=C1c2ccccc2CN1c1ccc(N2CCOCC2)c(S(=O)(=O)Nc2ccc(Cl)cc2)c1 | -89.2
60 | Fc1ccc(-n2cc(CNCCc3ccccn3)c(-c3ccccc3Cl)n2)cc1 | -78.2
61 | COc1ccc(NC(=O)CN2CCC(C)CC2)cc1 | -0.0667
62 | Cc1cc2oc(=O)cc(CN3CCN(Cc4ccc5c(c4)OCO5)CC3)c2cc1C | 0.724
63 | Br.CC(C)(C)C(=O)CN1C2=NCCCN2c2ccccc21 | -46.9
64 | O=C(NCCCn1ccnc1)/C(=C\c1cccnc1)NC(=O)c1ccccc1Br | 9.44
65 | CCOC(=O)c1sc(NC(=O)CCN2CCCCCC2)c(C(=O)OCC)c1C | 10.6
66 | CC(=O)OC1CC[C@]2(C#N)[C@H]3CC[C@]4(C)[C@H](C5C=CC(=O)O5)CCC4(O)C3CCC2(O)C1 (some centres unmarked) | 12.9

Row | Structure (SMILES) | hERG current change (%, negative = inhibition) at 1uM [%]
67 | CCOC(=O)C1CCCN(CCC(=O)Nc2cc(C)ccc2C)C1.Cl (centres unmarked) | -8.02
68 | CN(C)C=O.Cc1cccc(-n2nnnc2SCC(=O)N(CC(C)C)c2c(N)n(CC(C)C)c(=O)[nH]c2=O)c1 | 4.9
69 | Cc1cccc(NC(=O)Nc2ccc3c(c2)OCO3)n1 | 15.6
70 | CCn1nc(C(=O)NNC(=O)c2ccccc2OCc2c(C)noc2C)c2ccccc2c1=O | 9.55
71 | Cc1cc(C)nc(/N=C(\N)N(Cc2ccccc2)Cc2ccccc2)n1 | -31.2
72 | COc1cccc(CC2(CO)CCCN(Cc3ccccc3-c3ccco3)C2)c1 (centres unmarked) | -55.6
73 | CCOC(=O)C1=C(Cc2ccc(F)cc2)C(=O)c2ccccc2C1=O | 6.27
74 | Cc1oc(-c2ccc(Cl)cc2)nc1CN1CCC(C(=O)N2CCc3ccccc3C2)CC1 | -56.7
75 | CC(C)(C)NC(=O)C(c1ccco1)N(Cc1ccc(F)cc1)C(=O)c1snc(C(N)=O)c1N (centres unmarked) | -6.09
76 | O=C(CSc1nnc(CNC(=O)c2ccccc2F)o1)Nc1cccc(C(F)(F)F)c1 | 16
77 | CCN(CC(=O)NCc1ccc(Cl)cc1)C(=O)CCC(=O)c1ccc(C)cc1 | -8.96
78 | COc1ccccc1CNC(=O)C1CCCN(S(=O)(=O)c2cccc3cccnc23)C1 (centres unmarked) | 0.692
79 | Clc1ccc2c(c1)C(c1ccccc1Cl)=NCc1nnc(N3CCN(CCSc4ccccc4)CC3)n1-2.O.O=C(O)/C=C/C(=O)O | -10.8
80 | O=C(NCCN1CCN(Cc2ccc([N+](=O)[O-])cc2)CC1)C(=O)Nc1ccccc1 | -53.8
81 | CCN(Cc1nc2ccccc2c(=O)[nH]1)Cc1cc(=O)oc2cc(OC)ccc12 | -25.6
82 | CCCCCCCNC(=O)C1(CC2CC(c3cccc(Br)c3)=NO2)CCN(C(=O)CCCCCBr)CC1 (centres unmarked) | -72
83 | O=C1c2ccccc2C(=O)N1CCn1ccnc1 | 17.7
84 | O=C1NC(=O)C(CCc2ccncc2)(Cc2ccc3c(c2)OCO3)C(=O)N1CCc1ccccc1 (centres unmarked) | -10.8
85 | CCCCCCCCCCOC(=O)Cn1c(COc2cccc(OC)c2)[n+](C)c2ccccc21.[Cl-] | -37.3
86 | Cc1ccc(CSCCNS(C)(=O)=O)cc1 | 10.9
